Source: PubChem (National Center for Advancing Translational Sciences (NCATS))
Shown are actives, neighbours in structure and some others; about 2.5% of the full set was active somewhere.
Cruzain Triton: blocks cruzain activity in presence of Triton detergent | Potency, µM, for inactives: max response, negative = inhibition, hits mostly inhibitors | purified cruzain, Z-FR-AMC fluorescence, 0.01% Triton | AID 1478 | hit rate 0.43% among 200,000;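 also: plate controls were neutral wells for no effect and buffer without enzyme for full effect; nearly all actives have a fitted effect of over 40% in size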
Target sequence (P25779 123-467 limits assumed): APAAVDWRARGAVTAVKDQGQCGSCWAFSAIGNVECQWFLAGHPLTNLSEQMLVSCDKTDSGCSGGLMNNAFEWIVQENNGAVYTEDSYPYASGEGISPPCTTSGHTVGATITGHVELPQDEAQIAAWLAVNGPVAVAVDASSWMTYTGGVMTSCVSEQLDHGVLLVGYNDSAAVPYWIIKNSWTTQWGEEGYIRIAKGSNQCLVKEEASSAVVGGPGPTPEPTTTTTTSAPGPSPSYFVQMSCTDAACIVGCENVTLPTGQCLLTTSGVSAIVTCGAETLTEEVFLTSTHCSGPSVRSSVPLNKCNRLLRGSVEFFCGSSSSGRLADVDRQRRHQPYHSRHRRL
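Purified cruzain (1.5 nM final) was preincubated with compounds for 15 min at room temperature in 100 mM sodium acetate pH 5.5, 5 mM DTT, 0.01% Triton X-100. Reaction started with 2 uM Z-FR-AMC; AMC fluorescence change over 60 s gave activity.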
Cruzain inh noDet: inhibitors of Trypanosoma cruzi cruzain without detergent; AID 1476; purified cruzain, Z-FR-AMC fluorescence, no detergent; hit rate 2.3% among 200,000; Potency, µM, for the others: max response, negative = inhibition, most hits filed as inhibitors; P25779;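 also: plate controls were enzyme without inhibitor for no effect and buffer without enzyme for full effect; nearly all actives have a fitted effect of over 40% in size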
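Detergent-free condition (0.00005% Triton X-100) in acetate buffer pH 5.5 with DTT. 1.5 nM enzyme and compound were pre-mixed 15 min, then 2 uM Z-FR-AMC substrate added; reaction progress from fluorescence change between first and third reads (60 s).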
* hit, by the source's call; u = inconclusive. Calls follow the shape of the dose curve; as a rule, active = well fitted curve in the direction sought with a large enough effect; inconclusive = small, poorly fitted or top-dose-only effect, or another doubt; inactive = no such curve, though single readings can be large; an effect the other way counts as inactive or inconclusive. Potency is read from the fitted curve at half-maximal effect.

SMILES	Cruzain Triton	Cruzain inh noDet
CCn1c2c(c(=O)n3ncc(C(=O)Nc4cccc(Cl)c4C)c13)CN(Cc1ccc(OC)cc1)CC2	-7%	18%
Cc1ccc(SC/C(O)=C(\C#N)c2nc3ccccc3s2)cc1	1%	25µM*
COc1ccc(N2CC(NC(=O)/C=C\c3ccccc3)CC2=O)cc1 (configuration not stated)	-5%	-1%
COc1ccc2c(CNCCc3cccs3)c(C(=O)O)n(Cc3ccccc3)c2c1	-2%	-1%
CC(=O)N1CCc2c(sc3c2c(=O)n(Cc2ccccc2)c(=O)n3CC(=O)Nc2ccc(C)c(F)c2)C1	-7%	-19%
COc1cccc2cc(S(=O)(=O)c3ccc(F)c(C)c3)c(=O)oc12	2%	0%
Cc1ccc(-c2nnn(CC(=O)N(c3cccc(F)c3)C(C(=O)NC3CCCC3)c3ccco3)n2)o1 (configuration not stated)	2%	6.3µM*
C#CCn1c(C2CC(=O)N(c3ccc(OC)cc3)C2)nc2ccccc21 (configuration not stated)	1%	2%
N/C(Cc1ccc(Cl)cc1)=N\OC(=O)c1cccc2ccccc12	-3%	0%
O=C(Nc1nc(-c2ccccc2)cs1)c1ccc2c(c1)S(=O)(=O)c1ccccc1C2=O	-4%	u
Nc1ccc(N2CCN(c3cccc(Cl)c3)CC2)cc1	-6%	16µM*
CCOCCCN1C(=O)CN(C2CCCCCC2)C(=O)C1c1ccc(OC(C)C)c(OC)c1 (configuration not stated)	0%	u
COc1cccc(Nc2ncc3ncc(=O)n(CCc4ccccc4)c3n2)c1	-3%	-23%
O=C(Nc1nc(-c2ccccc2)cs1)c1ccc(S(=O)(=O)N2CCc3ccccc32)cc1	-1%	6.3µM*
COc1ccc(Cl)cc1NC(=O)c1cc2c(s1)-c1ccccc1OC2	-3%	-1%
Cc1cn(C)c(CC(=O)N2CCN(c3cccc(C(F)(F)F)c3)CC2)c1C(=O)O	-4%	16%
O=C(CN1CCc2ccccc21)NCc1ccc2c(c1)OCO2	-2%	-4%
CN(C)Cc1c(O)c(Cl)cc2c3c(c(=O)oc12)CCCC3	u	13µM*
CCOc1ccc2[nH]c(=O)c(CN(CCO)Cc3nnnn3CCc3ccccc3)cc2c1	-2%	6%
CCOc1ccc(NC(=O)COC(=O)c2ccc3c(c2)C(=O)N(CCc2ccccc2)C3=O)cc1	-3%	u
O=C(NCc1nc2ccccc2[nH]1)c1cc2ccccc2oc1=O	14µM*	7.9µM*
Nc1cc(OC(=O)c2ccco2)nn1S(=O)(=O)c1ccc(F)cc1	25µM*	20µM*
COc1ccc(C(=O)NCC(=O)OCC(=O)Nc2cc(OC)ccc2OC)cc1	u	-18%
Cc1cn2c(=O)cc(COC(=O)c3cccc(NC(=O)c4ccccc4Cl)c3)nc2s1	-1%	-7%
CC(C)c1ccc2oc(-c3ccc(NC(=O)c4ncn[nH]4)cc3)nc2c1	-8%	13µM*
SMILES	Cruzain Triton	Cruzain inh noDet
Cc1ccc(/C=C2/SC(=S)N(CC(=O)Nc3ncc(Cc4ccc(C)cc4)s3)C2=O)cc1	-4%	4µM*
CCc1ccc(N2C(=O)CS(=O)(=O)C23C(=O)N(Cc2ccccc2F)c2ccccc23)cc1 (configuration not stated)	-5%	3.2µM*
CC(C)(C)OC(=O)N[C@@H](Cc1ccccc1)c1nnc(S(=O)(=O)Cc2cccc(F)c2)o1	13µM*	20µM*
OC[C@@H]1[C@@H](c2ccc(F)cc2)C(c2cccc(Cl)c2)=NN1c1ccccc1	0%	32µM*
O=[N+]([O-])c1ccc(Cl)c(/C=N/NC(=S)Nc2ccccc2)c1	-8%	25µM*
O=C(CSc1ccccc1)Nc1nnc(COc2ccc(Cl)cc2)s1	-16%	1%
CCOC(=O)c1sc(NC(=O)CSc2nc3c(c(=O)n2-c2ccc(F)cc2)SCC3)c(C(=O)OCC)c1C	-3%	25µM*
CC1(C)O[C@H]2C[C@@H]3[C@H]4CCC5=CC(=O)C=C[C@]5(C)[C@@]4(F)[C@@H](O)C[C@]3(C)[C@]2(C(=O)CO)O1	1%	-1%
Cc1ccccc1OCc1nc2ccccc2n1Cc1ccccc1Cl	-8%	-5%
COc1ccc(/C=C/C(=O)NC(=S)NNC(=O)Cc2cccs2)cc1	0%	13µM*
COc1cccc(-c2csc(-c3c(N)c(C(=O)c4ccc5c(c4)OCO5)n4ccccc34)n2)c1	-2%	3.2µM*
C/C(=N/NC(=O)c1cccs1)c1ccc(NC(=O)COc2ccc(Cl)cc2Cl)cc1	-7%	u
CCN1C(C(=O)c2ccccc2)=C(Nc2ccccc2C)c2ccccc2S1(=O)=O	-7%	u
Cc1ccc(Cl)cc1N1CCN(C(=O)c2cc(S(=O)(=O)N3CCCCC3)cn2C)CC1	0%	-10%
N/C(=N\OC(=O)Oc1ccccc1)c1cccc([N+](=O)[O-])c1	-7%	4%
Cn1c(C(=O)Nc2ccc3c(c2)OCCO3)cc2sccc21	-9%	u
CCc1cc2cc3c(cc2nc1SCC(=O)Nc1cc(C)on1)OCO3	-2%	25µM*
CC(C)c1ccc(NC(=O)CSc2ncccc2C(=O)Oc2cccc([N+](=O)[O-])c2)cc1	-7%	16µM*
CCOC(=O)C(Cc1ccccc1)C(=O)Nc1ccccc1C (configuration not stated)	2%	4%
Cc1ccc(NC(=O)Cn2c(=O)n(Cc3ccc4c(c3)OCO4)c(=O)c3ccc(C(=O)NC4CCCCC4)cc32)c(C)c1	0%	-15%
Cc1cc(OCC(=O)N(C)C)c2c(-c3ccccc3)cc(=O)oc2c1	0%	-6%
CCC(=O)Nc1nnc(Sc2ccc(N(C)C)cc2)s1	1%	-12%
CCN(c1ccccc1)S(=O)(=O)c1ccc(Cl)c(NC(=O)COC(=O)c2ccc(Cl)c(N)c2)c1	-4%	25µM*
O=C(Cc1ccc(NC(=O)N2CCCCc3ccccc32)cc1)NCc1cccc(Br)c1	-5%	6%
Cc1ccc(CNC(=O)CN2C(=O)C3CCCCN3c3ccc(C(=O)N4CCCC4)cc32)cc1 (configuration not stated)	-2%	2%
SMILES	Cruzain Triton	Cruzain inh noDet
CCCCCCOc1ccc(/C=C/C(=O)Nc2sc3c(c2C(=O)OC)CCC3)cc1OC	-7%	-5%
CN(C)C(=O)C1CCN(Cc2c[nH]c3ccccc23)CC1	4%	3%
Cn1cc(SCC(=O)Nc2ccc3c(c2)OCO3)c2ccccc21	-6%	-17%
COc1ccc(/C(C)=N/OC/C(O)=C(\C#N)c2nc3ccccc3[nH]2)cc1	1%	5µM*
Cc1snc2sc(C(=O)c3ccc(Br)cc3)c(N)c12	20µM*	16µM*
Cc1ccc(Nc2c(-c3ccc(N4CCOCC4)cc3)nc3c(C)cccn23)cc1	-3%	0%
C#CCSc1nc(-c2cccs2)ccc1C#N	-8%	-7%
CCc1cccc(N2C(=O)N(CC(=O)NCc3cccc(OC)c3OC)c3ccccc3S2(=O)=O)c1	0%	u
Cn1c(C(=O)NCCCN2CCOCC2)cc2c(=O)n(C)c3ccccc3c21	-2%	0%
Cc1nn(CCCC(=O)NCc2ccc(F)cc2)c(=O)c2c1sc1ccccc12	-3%	u
